Z-score data for 40 molecules are collected here from PubChem BioAssay.

Activity calls are given as the source filed them.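 How the source made its calls: active means z-score of at least 1.8 in each of two replicates, scored against plate mean and spread of sample wells; inactive means the rest.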

The nature of the experiment: galactose survival enhancers in mitochondrial complex I cybrids – cell-based, galactose medium, ATP luminescence, primary screen (AID 1645843).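 Further: positive z means more ATP and so rescue of galactose-driven cybrid death.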 The settings on record: complex I mutant cybrid cells, 72 h, stronger effect = higher value.
Turning to `CCCC(C)c1nc2c(cnn2C(C)C(C)C)[nH]1` (stereo not given), the z-score is -1.01 (inactive). For the molecule `CC(CCCC(C)(C)O)CCNCC1CCN(c2ccccc2)C1` (stereo not given), the z-score is -0.605 (inactive). On to `COc1ccc(-c2noc(C3CC(C(C)C)=NO3)n2)c(OC)c1` (stereo not given), for which the z-score was -0.525 (inactive). The result for `Cc1ccc(C(=O)N2CCNC(=O)C2Cc2ccccc2)cc1F` (stereo not given) reads -0.505 (inactive); that for `COc1ccccc1OC(C)c1nc(Cc2cccc(C(F)(F)F)c2)no1` (stereo not given), 0.51 (inactive). On to `Cc1cc(CN2CCOC(CN)C2)ccc1OC1(C(=O)O)CCSCC1` (stereo not given), for which the z-score is -0.415 (inactive). `CC(C)(O)c1cn(C2CCN(C(=O)CCC(=O)N3CCCCCC3)CC2)nn1`: the z-score was -0.545 (inactive). Regarding `CCn1ncc(NC(=O)Cn2cc(C)c(-c3ccc(Cl)s3)n2)n1`, the z-score is -0.01 (inactive). Next, `O=C(Nc1n[nH]c(-c2ccco2)n1)N1CCc2c([nH]c3ccccc23)C1`: -0.135 (inactive); `CC(C)CCC(C)N[C@H](CO)Cc1ccccc1` (stereo not given in full): -0.5 (inactive). Next, `Cc1ccc2c(C(=O)N3CCCC(C#N)C3)cc(-c3cnn(C(C)C)c3)nc2c1` (stereo not given): -0.52 (inactive); `COc1ccc(N2CCN(C(=O)Nc3nc(C)ns3)CC2(C)C)cc1`: -0.445 (inactive). The result for `COc1cc(OC2(C(=O)O)CCSCC2)ccc1CN1CCCNCC1` reads -0.23 (inactive); that for `Nc1ncc(-c2ccc(Cl)cc2Cl)cn1`, -0.065 (inactive). In the case of `OCCCCCNc1nccc(-c2cnn(-c3ccccc3F)c2)n1`, the z-score is -0.905 (inactive).

On to `Cc1cc(N2CCCN(C(=O)Nc3nncs3)CC2)ccn1`, for which the z-score was -0.265 (inactive). For the molecule `CC(CCCC(C)(C)O)CCNC(C1CC1)C1CC1` (stereo not given), the z-score is -0.515 (inactive).

In the case of `COc1ccc(CC(=O)NCc2cccc(SC)c2)cc1`, the z-score was 0.19 (inactive). `O=c1c2c3c(sc2ncn1CCF)CCCCC3`: the z-score is -0.535 (inactive). The result for `CC(=O)NCCC1CCN(C(=O)C(C)(C)Oc2cc(C)ccc2Cl)CC1` reads -0.545 (inactive). Next, `CCCc1cc(C(=O)N2CCCC(Cn3cc(CC(C)C)nn3)C2)n[nH]1` (stereo not given): 1.21 (inactive); `CCCCCC(=O)N1CCC(n2cc(C3CCCC3)nn2)CC1`: 0.965 (inactive). The result for `Clc1ccc(C(Cn2ccnc2)OCc2csc3c(Cl)cccc23)c(Cl)c1` (stereo not given) reads 0.155 (inactive); that for `Cc1nsc(NC(=O)NCc2ccccc2OC(F)(F)F)n1`, 0.2 (inactive). As for `Cc1cccc(-n2cc(-c3ccn(CC(=O)Nc4ccnn4C)n3)cn2)c1`, the z-score was 1.22 (inactive). The result for `COc1ccc2nc(Cn3cnc4sc(C)cc4c3=O)[nH]c2c1` reads 0.395 (inactive). Next, `COc1cc(-c2cccc(C)c2C)nc(N)n1`: -0.335 (inactive); `CC(=O)N1CCCN(c2nccc(-c3cnn(-c4ccccc4F)c3)n2)CC1`: -0.71 (inactive). Next, `O=C1CN(c2ncnc3nc[nH]c23)CCN1C1CCCCC1`: 1.14 (inactive); `CCCCc1cn(C2CCN(C(=O)C3CC3(CC)CC)CC2)nn1` (stereo not given): 0.39 (inactive). Regarding `CCCCCC(=O)N1CCC(n2cc(C3CCCCC3)nn2)CC1`, the z-score was -0.415 (inactive). Next, `CCCN1CCC(NCC(CC)(CC)CCC#N)CC1`: -0.565 (inactive); `COC(C)(C)CCCC(C)CCN1CCC(n2cc(C(C)(C)N)nn2)CC1` (stereo not given): -0.52 (inactive). Next, `CC(C)c1n[nH]c2c1CN(C(=O)C1CCCCCC1)CC2`: -0.485 (inactive). Take `CCCCC(CO)NC(C)CCc1ccc(OC)cc1` (stereo not given): the z-score is -0.47 (inactive). The result for `CC(C)C1C(=O)N(C)CCN1C(=O)C1(C)CC1` (stereo not given) reads -0.54 (inactive). The result for `Fc1ccc(-n2cc(-c3ccnc(NCc4cnc5ccccn45)n3)cn2)cc1` reads -0.035 (inactive); that for `CC(CCCC(C)(C)O)NC/C=C/c1ccc(F)cc1` (stereo not given), -0.51 (inactive); that for `CC1CCCN1C(=O)c1cc(-c2cnn(C(C)C)c2)nc2cc(F)ccc12` (stereo not given), -0.72 (inactive). The result for `Cc1nn(C)c(C)c1-c1ccnc(NCc2ccc3nsnc3c2)n1` reads -0.665 (inactive).
